# From PubChem BioAssay AID2284057 (EPA ToxCast)
# Activity calls are given as the source filed them. The calls were made as follows: active = hit-call score of the fitted dose curve at least 0.9, where 1 is the maximum; inactive = score below 0.9.
# Biological target: CYP2B6, CYP2B6 (gene 1555) (UniProt P20813)
# Assay: ERF_FR_ADME_hCYP2B6: Eurofins (ERF) CYP450-related Enzyme Activity (ADME) LeadHunter Assay for CYP2B6
# Description: ERF_FR_ADME_hCYP2B6 is a biochemical, single-readout assay that uses extracted gene-proteins in a cell-free assay. Measurements were taken 0.5 hour after chemical dosing in a 96-well plate. See CYP2B6 inhibition (recombinant, EFC substrate).ERF_FR_ADME_hCYP2B6 is an assay component calculated from the ERF_FR_ADME_hCYP2B6 assay. It is designed to measure enzyme activity using a type of enzyme reporter as detected by fluorescence intensity of HFC with fluorimetry technology.Data from the assay component ERF_FR_ADME_hCYP2B6 was analyzed at the assay endpoint, ERF_FR_ADME_hCYP2B6, in the positive analysis fitting direction relative to acetonitrile as the negative control and baseline of activity. Using a type of enzyme reporter, loss-of-signal activity can be used to understand changes in enzymatic activity as they relate to gene CYP2B6. To generalize the intended target to other relatable targets, this assay endpoint is annotated to the cyp intended target family, where the subfamily is steroidogenesis-related.
# […] are incubated for 15 minutes at 37 C with Bupropion as substrate and Clopidogrel as control inhibitor. Test Sample Requirements: Minimum for 1) Screen: 25 ul of 10 mM stock -OR- 1 mg (pre-weighed) for 10 uM final testing. 2) Dose Response: 60 ul of 10 mM stock -OR- 1 mg (pre-weighed). uM.
# Sequence of CYP2B6, CYP2B6 (gene 1555) (P20813 whole entry, looked up): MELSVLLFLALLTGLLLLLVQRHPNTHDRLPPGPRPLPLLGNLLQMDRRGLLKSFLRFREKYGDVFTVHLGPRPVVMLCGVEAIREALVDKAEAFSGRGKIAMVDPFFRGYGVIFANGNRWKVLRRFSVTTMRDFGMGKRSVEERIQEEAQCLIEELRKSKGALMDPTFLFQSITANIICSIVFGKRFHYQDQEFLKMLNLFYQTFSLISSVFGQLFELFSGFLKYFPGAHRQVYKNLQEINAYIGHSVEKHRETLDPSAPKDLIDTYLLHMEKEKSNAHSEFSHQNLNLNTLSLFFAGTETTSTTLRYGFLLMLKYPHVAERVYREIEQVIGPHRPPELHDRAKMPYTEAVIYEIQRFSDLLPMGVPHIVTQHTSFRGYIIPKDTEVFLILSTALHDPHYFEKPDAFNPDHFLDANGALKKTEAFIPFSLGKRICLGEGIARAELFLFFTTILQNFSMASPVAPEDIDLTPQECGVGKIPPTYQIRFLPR
row,SMILES,AC50
1,O=C(/C=C/c1ccc(O)cc1)CC(=O)/C=C/c1ccc(O)cc1,1270 nM (active)
